Data as given in ChEMBL document CHEMBL1157539, “Thousands of chemical starting points for antimalarial lead identification” (Nature, 2010).

What follows are molecules tested on HepG2 (assay: GSK_TCMDC: Percent inhibition of human HepG2 cell line. Test compounds present at 10uM.).
Type: functional

SMILES | Inhibition
COc1ccc(CNCc2ccc(F)cc2)cc1-c1cccc(S(=O)(=O)NCCN2CCCC2)c1.O=C(O)C(F)(F)F | 43%
COC(=O)c1sc2ccccc2c1NC(=O)c1ccc(C)c(C)c1 | 4%
COc1ccc2nccc([C@@H](O)CN3CCC(NCc4cnc5c(c4)NC(=O)CS5)C(F)C3)c2c1.Cl (stereo not given in full) | 0%
COc1cccc(CNC(=O)NC2CCN(c3ccnc(Nc4ccc(F)cc4)n3)C2)c1 (stereo not given) | 20%
CC(Sc1nnc(-c2cccs2)[nH]1)C(=O)c1c[nH]c2ccccc12 (stereo not given) | 0%
O=C(NC1CCC(N2CCC(Cc3ccc(F)cc3)CC2)CC1)c1cc2ccccc2[nH]1 (stereo not given) | 60%
CC(C)Cn1c2ccccc2c2nc3nc(N)nc(N)c3nc21 | 36%
N#Cc1ccc(/C=C/C(=O)NCCCCCN2CCCN(C(=O)Nc3ccc(Cl)c(C(F)(F)F)c3)CC2)cc1 | 28%
COc1ccc(S(=O)(=O)NC2CCN(CCCOc3ccnc4cc(Cl)ccc34)C2)cc1OC (stereo not given) | 8%
COc1cccc(NC(=O)Nc2ccc(Nc3nc(C)cc(N4CCCC4)n3)cc2)c1 | 28%
O=C(Nc1ccc(C(F)(F)F)cc1)c1ccc(S(=O)(=O)NCC2CCCN(CC3CCCCC3)C2)cc1.O=C(O)C(F)(F)F (stereo not given) | 44%
CC(=O)c1cccc(Nc2nc3ccc(OCc4cc(Cl)cc(Cl)c4)c(C#N)c3[nH]2)c1 | 29%
COc1cccc(NC(=O)c2ccc(NCCCN3CCC(C)CC3)c([N+](=O)[O-])c2)c1 | 9%
Cc1cc(=NN=Cc2ccccc2F)c2cccc(C)c2[nH]1 | 7%
COc1ccc2c(=NN=Cc3ccc(OC)c4ccccc34)cc(C)[nH]c2c1 | 3%
CCc1sc(N2CCC(C)CC2)nc1C(=O)Nc1ccc(F)cc1C(F)(F)F | 1%
CN(C)c1ccc(CN2CCC(NC(=O)c3ccc(-c4ccccc4Cl)s3)CC2)cc1.O=C(O)C(F)(F)F | 35%
O=C1Nc2cccc3c2C1(CCCCN1CCC(c2cc4ccncc4[nH]2)CC1)CCC3 (stereo not given) | 0%
Cc1cc(N[C@@H](Cc2ccccc2)C(=O)NCCc2ccccc2)nc(NCCc2ccccc2)n1.O=C(O)C(F)(F)F | 0%
COCCN1CCN(Cc2cccc(-c3ccc(-c4nc5ccccc5[nH]4)cc3)c2)CC1.O=C(O)C(F)(F)F | 9%

SMILES | Inhibition
Cc1cc(Nc2ccc3ccccc3c2)n2ncnc2n1 | 11%
CCCC(CNC(=O)c1cc2c(Cl)cc(Cl)cc2[nH]1)CNc1cc(=O)c2ccccc2[nH]1.O=C(O)C(F)(F)F (stereo not given) | 9%
Cc1c(S(=O)(=O)Nc2cccc(CCN3CCCCC3CCN3CCCC3)c2)sc2ccc(Cl)cc12 (stereo not given) | 22%
CC(C)[C@H](NC(=O)c1ccc(O)c(-c2ccc(Cl)c(Cl)c2)c1)C(=O)NCCN1CCCC1 | 4%
Br.CCCCC(NCC)c1ccc(OCCOc2ccc(C(CCCC)NCC)cc2)cc1 (stereo not given) | 100%
CCCCCC(C)C(C)c1cc(OC(N)=O)c2c(c1)OC(C)(C)C=C2c1ccncc1 (stereo not given) | 81%
CN(CCN)Cc1cccc(-c2cccc(-c3nc4cc(F)ccc4[nH]3)c2)c1.O=C(O)C(F)(F)F | 20%
CO/C(=C\C=C\c1cc2cc(Cl)c(Cl)cc2[nH]1)C(=O)NCCCN1CCN(C2CCCCC2)CC1 | 60%
Cc1nc(N)nc(N)c1-c1ccc(Br)c([N+](=O)[O-])c1 | 64%
CSc1nnc2n(Cc3ccccc3)c(=O)c3c(n12)-c1ccccc1CC31CCCCC1 | 0%
COc1ccc(Cl)cc1N1CCN(CCCNC(=O)c2ccc(-c3nc4cc(Cl)c(F)cc4[nH]3)c(F)c2)CC1 | 21%
O=C(/C=C/c1ccc(Cl)c(Cl)c1)NC1CCC(CN2CCC(c3coc4ccccc34)CC2)CC1 (stereo not given) | 40%
CC(CN1CCN(C)CC1)C(=O)Nc1ccc(-c2cccc(-c3nc4cc(F)ccc4[nH]3)c2)cc1 (stereo not given) | 8%
CCc1ccc(CN2CCCCC(NC(=O)c3cc(-c4ccccc4F)cs3)C2)cc1.O=C(O)C(F)(F)F (stereo not given) | 25%
Clc1ccc(CNc2ccnc(NCc3ccc4c(c3)OCCCO4)n2)c(Cl)c1 | 50%
COc1cc2nc(NCCN3CCOCC3)n3nc(-c4ccccc4)nc3c2cc1OC | 15%
CCN1CCN(c2cc(C)c3cc(NC(=O)c4cc(OC)cc(OC)c4)ccc3n2)CC1 | 0%
C=Cc1ccccc1C1(O)CCN(CCCCNC(=O)c2ccc(-c3ccc(C#N)cc3)cc2)CC1 | 27%
CCOC(=O)c1cc(C(=O)NCCCCN2CCC(c3cn(C)c4ccccc34)CC2)ccc1-c1ccc(C(F)(F)F)cc1 | 25%
CC(C)NCc1ccc(-c2ccc(NC(=O)c3cccc(C#N)c3)cc2)cc1.O=C(O)C(F)(F)F | 40%
